# This is a sample that favours compounds with a hit; in the whole collection about 4.1% have one here.
# tim10-1 inh – tim10-1 yeast growth inhibition. 330,000 compounds, 2.2% hits. S. cerevisiae tim10-1 ts strain growth, BacTiter-Glo, 24 h. AID 463190. inhibition, % at 20 µM;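 active means inhibition of at least 40%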;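 further: mutant grown at 25 °C; 0% = DMSO wells with yeast and 100% = wells holding no yeast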
# NALP1 inh – blocks the NALP1 inflammasome reconstituted in yeast | inhibition, % at 10 µM | 280,000 compounds, 0.61% hits | S. cerevisiae NALP1/ASC/caspase-1 growth, X-gal OD620, 72 h; in the data active means inhibition mostly above about 24%, no sharp cut-off; inactive means mostly below about 32%
# tim23-1 inh – growth inhibitors of tim23-1 mutant yeast; S. cerevisiae tim23-1 growth, BacTiter-Glo luminescence, 24 h; inhibition, % at 20 µM; 330,000 compounds, 1.3% hits; AID 463212;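 active means growth inhibition of the mutant yeast at or above 50%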;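 further: temperature-sensitive mutant grown at 25 °C; plate controls were DMSO-treated mutant yeast for no effect and medium wells lacking yeast for full effect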
# TIM10 inh – TIM10 yeast growth inhibition; S. cerevisiae TIM10 strain growth, BacTiter-Glo luminescence, 24 h; AID 463195; 330,000 compounds, 1.4% hits; inhibition, % at 10 µM;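 active means inhibition of 40% or more at the single tested concentration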;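 further: wild-type TIM10 isogenic control strain grown at permissive 25 °C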
# NLRP3 yeast inh – inhibitors of NALP3 inflammasome in yeast; inhibition, % at 10 µM; Yeast reconstituted NLRP3/ASC/caspase-1, beta-gal luminescence, 24 h; AID 2825; 330,000 compounds, 0.39% hits;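 active means inhibition of 50% or more; inactive means inhibition below 50%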;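 further: plate controls were induced DMSO wells for no effect and uninduced yeast grown without galactose for full effect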
# tim10-1 confirm – confirmation of tim10-1 mutant yeast growth inhibitors | inhibition, % at 20 µM | AID 463213 | shares compounds with tim10-1 inh | S. cerevisiae tim10-1 ts strain growth, BacTiter-Glo, 24 h | 7,400 compounds, 56% hits;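 active means inhibition of yeast growth at or above a set limit in either of two repeat tests at 20 µM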;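 further: tim10-1 mutant grown at permissive 25 °C to find synthetic lethal compounds; 0% = DMSO yeast wells and 100% = medium wells without yeast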
# Starred values were filed as active, the others as inactive; x = no result given.
SMILES,tim10-1 inh,NALP1 inh,tim23-1 inh,TIM10 inh,NLRP3 yeast inh,tim10-1 confirm
O=S(=O)(Nc1c(O)ccc2ccccc12)c1cccc2ccccc12,44*,x,37,27,0,32
CCOc1ccc(-n2ccnc(SCC(=O)NCc3cccc(OC)c3)c2=O)cc1,43*,x,20,10,4,11
Cn1cc(SCC(=O)O)c2ccccc21,14,5,-5,9,12,x
Cc1nonc1C(=O)N/N=C/c1ccc(O)cc1O,46*,-28,36,23,6,22
Cc1nn(-c2ccccc2)c(C)c1C(=O)OCc1ccc(C#N)cc1,12,18,21,-12,19,x
Cc1ccc(NC(=O)c2cccnc2)cc1C,-9,-5,10,0,28,x
O=C(NCCc1ccc(C(F)(F)F)cc1)c1ccc(Cl)nc1,5,35,7,-23,19,x
Cc1nn(-c2ccc(F)cc2)c(Cl)c1/C=C1\C(=O)Nc2ccccc21,54*,30,20,35,0,41*
O=C(c1ccc2nc(-c3ccco3)c(-c3ccco3)nc2c1)N1CCN(c2ccccc2)CC1,42*,10,15,19,31,33*
CSc1nsc(/C=C/Nc2ccc(F)cc2)c1C#N,29,3,34,21,2,x
O=C(NC1CCCCC1)N1CCN(c2nc(-c3ccccc3)cs2)CC1,45*,10,41,20,23,30
COc1ccc(NC(=O)COC(=O)Cc2c(F)cccc2Cl)cc1,43*,7,18,4,14,24
COc1cc2c(cc1OC)C(COc1cccc(C(F)(F)F)c1)NCC2 (stereo not given),47*,14,40,40,24,47*
O=C(c1c(Cl)cccc1Cl)N1CCN(c2ccccn2)CC1,17,-6,9,-3,27,x
CCCN1C(=O)SC(CC(=O)Nc2ccc(C)cc2)C1=O (stereo not given),12,6,9,-1,35,x
COc1cc2c(cc1OC)CN(C(=O)c1ccc(-c3ccccc3)cc1)CC2,49*,30,44,24,11,38*
Cc1[nH]n(-c2ccccc2)c(=O)c1N=Nc1c(O)cc(S(=O)(=O)N(C)C)c2ccccc12,43*,x,44,30,20,21
COCCNC(=S)N/N=C/c1ccc(OCc2ccc(C(=O)OC)cc2)cc1,22,1,-15,6,5,x
CCSc1cc(C)nc2c(-c3ccccc3)c(C)nn12,40*,-6,36,7,2,17
O=c1c2[nH]c3ccc(F)cc3c2nc2n1CCS2,46*,8,19,26,6,40*
Cc1cccc(-n2ccnc2SCC(=O)N2CCCc3ccccc32)c1C,31,18,25,21,-5,x
O=C1[C@@H]2[C@@H]3C[C@@H]([C@H]4ON=C(c5ccc(Cl)cc5Cl)[C@@H]34)[C@@H]2C(=O)N1C1CCCCC1,52*,32,41,13,1,34*
Cc1[nH]n(-c2ccc(Cl)c(Cl)c2)c(=O)c1CCO,43*,14,31,20,2,19
Cc1ccc2sc(N(CCCN(C)C)C(=O)c3ccc(S(=O)(=O)N4CCc5ccccc5C4)cc3)nc2c1C,40*,x,20,20,15,29
Cc1cc(C)c2c(NC(=S)NC(=O)c3ccccc3)nn(C)c2n1,50*,-10,28,4,15,21
SMILES,tim10-1 inh,NALP1 inh,tim23-1 inh,TIM10 inh,NLRP3 yeast inh,tim10-1 confirm
Cc1nnc(SCC(=O)N2CCC(c3noc4ccc(F)cc34)CC2)s1,34,4,48,37,12,x
COc1ccc(C(=O)CSc2ccc(-c3ccccc3)nn2)cc1,-15,38,21,7,31,x
O=C(COc1cc2oc(=O)c3c(c2cc1Cl)CCC3)N1C[C@H]2C[C@@H](C1)c1cccc(=O)n1C2,6,-7,13,2,-5,x
CCCCCCC(=O)N(O)C1CC(=O)N(c2ccc(Br)cc2)C1=O (stereo not given),42*,6,33,32,17,28
COc1ccc(C(CNC(=O)c2cc(C)oc2C)N2CCOCC2)cc1 (stereo not given),45*,-2,17,2,1,-1
CC(=O)Nc1ccc(Nc2nc(-c3ccccc3)nc3ccccc23)cc1,48*,7,23,35,15,34*
Cn1cccc1CNC(=S)Nc1ccccc1F,13,1,10,10,5,x
COCCN1CCN(C(=O)C2CCC(=O)N(CCc3ccccc3)C2)CC1 (stereo not given),-8,6,6,-4,11,x
CCc1ccc(NC(=O)c2sc3nc4n(c(=O)c3c2C)CCC4)cc1,44*,3,34,-11,21,12
COc1ccc(/C=C(/NC(=O)c2ccccc2)C(=O)N/N=C/c2sccc2C)cc1,5,19,12,9,-8,x
CC(C)n1c(O)c(N=NC(=O)Cn2ccc(C(F)(F)F)n2)c2ccccc21,44*,-6,8,15,-11,28
Cc1cc(C)nc(-n2nc(C)cc2Nc2ccccc2)n1,41*,18,48,22,43,19
O=C(C(=O)N1CCCCC1)c1c(-c2ccccc2)[nH]c2ccccc12,34,19,24,16,-1,x
Cc1ccccc1C(=O)N1CCN(c2ccc(NC(=O)c3ccc4c(c3)OCO4)cc2)CC1,44*,2,29,11,4,29*
CCOc1ccc(NC(=O)CSc2nc3ccsc3c(=O)n2CCC(=O)O)cc1,16,12,-1,5,2,x
Cc1ccc(C(=O)C(C)OC(=O)CCN=C2NS(=O)(=O)c3ccccc32)cc1 (stereo not given),-7,x,-3,-12,6,x
CC(=O)Oc1ccc2c(=O)oc(-c3ccccc3C)nc2c1,44*,-7,41,20,22,40*
Cc1occc1C(=O)N1CCC2(CCCN(Cc3ccc(F)c(F)c3)C2)C1 (stereo not given),7,19,15,-8,17,x
C/C(=C\C(=O)c1ccccc1)NNc1nc2ccccc2s1,55*,14,34,34,-16,39*
CC(=O)OCn1ncc(N2CCOCC2)c(Br)c1=O,1,-5,-1,4,11,x
Cc1cccc(NC(=O)CSc2nc3nc4c(cc3c(=O)n2-c2ccccc2)CCCC4)c1,29,35,17,15,15,x
COCC(C)n1c(SCC(=O)NC(=O)NC2CCCC2)nc2ccccc2c1=O (stereo not given),19,x,38,13,11,x
CN(C)S(=O)(=O)Oc1ccsc1C(=O)Nc1cccc(Cl)c1,31,4,26,22,24,x
Cc1cc(O)c(C(C[N+](=O)[O-])c2ccc(Cl)cc2Cl)c(=O)o1 (stereo not given),43*,-8,27,27,12,26

# Assay outcomes: PubChem BioAssay, Sanford-Burnham Center for Chemical Genomics
